Source: PubChem BioAssay (NCATS)
Records with an inconclusive call do not appear. A call without a number means that no potency is given here. The source made the active and inactive calls. Calls come from the whole dose curve; as a rule, active = well fitted curve in the direction sought with a large enough effect; inconclusive = small, poorly fitted or top-dose-only effect, or another doubt; inactive = no such curve, though single readings can be large; an effect the other way counts as inactive or inconclusive.

Experiments:
[1] = target: Glutathione peroxidase 1 (Homo sapiens) (UniProt P07203); test: Primary qHTS Assay for Inhibitors of Recombinant Selenoprotein Glutathione Peroxidase 1 (GPX1) (AID 1845191); conditions: outcome: dose series up to 48.8 µM; note: nearly all actives have a fitted effect of over 65% in size
Chain of Glutathione peroxidase 1 (Homo sapiens) (P07203 whole entry, looked up): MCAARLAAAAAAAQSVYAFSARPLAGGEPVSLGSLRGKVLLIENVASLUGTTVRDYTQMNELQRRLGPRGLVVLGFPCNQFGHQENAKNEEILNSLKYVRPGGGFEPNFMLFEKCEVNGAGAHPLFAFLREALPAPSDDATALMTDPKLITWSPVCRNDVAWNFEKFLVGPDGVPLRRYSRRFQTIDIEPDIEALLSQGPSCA
Procedure, shortened: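 Recombinant GPX1 (10 nM final) was preincubated with compound for 30 min at room temperature, then reacted with 1 mM GSH, 0.5 mM CHP, 0.5 mM NADPH and 100 nM glutathione reductase; NADPH fluorescence (340/450 nm) was read at 0 and 15 min.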

[2] = target: Phospholipid hydroperoxide glutathione peroxidase GPX4 (Homo sapiens) (UniProt P36969); test: Primary qHTS Assay for Inhibitors of Recombinant Selenoprotein Glutathione Peroxidase 4 (GPX4) (AID 1845192); note: nearly all actives have a fitted effect of over 65% in size; note: potency is the fitted concentration of half-maximal effect
Chain of Phospholipid hydroperoxide glutathione peroxidase GPX4 (Homo sapiens) (P36969 whole entry, looked up): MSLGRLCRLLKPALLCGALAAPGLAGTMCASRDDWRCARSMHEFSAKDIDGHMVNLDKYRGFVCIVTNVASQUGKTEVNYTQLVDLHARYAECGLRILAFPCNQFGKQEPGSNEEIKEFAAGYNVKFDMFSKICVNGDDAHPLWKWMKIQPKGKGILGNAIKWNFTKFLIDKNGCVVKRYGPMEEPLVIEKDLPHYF
Procedure, shortened: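 GR-coupled readout: 100 nM GR, 1 mM GSH, 0.5 mM NADPH; NADPH fluorescence (ex 340/em 450 nm) read at t=0 and after 15 min RT. GPX4 200 nM, preincubated 30 min with compound; substrate 0.5 mM CHP.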

[3] = target: Luciferin 4-monooxygenase (Photinus pyralis) (UniProt P08659); test: Primary firefly luciferase (FLuc) qHTS assay for identification of artifact compounds. (AID 1845220); conditions: outcome: dose series up to 54.1 µM; note: nearly all actives have a fitted effect of over 60% in size
Procedure, shortened: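 Reaction readout was CCD-imaged luminescence, taken 5 min after adding 10 nM purified firefly enzyme to compound-treated wells holding 10 uM luciferin and ATP in pH 7.6 buffer.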

[4] = Primary fluorescence-based thiol-reactive (MSTI) qHTS assay for identification of artifact compounds. (AID 1845221);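 note: series mostly up to about 54 µM; thiol-reactive compounds lower the probe fluorescence signal; nearly all actives have a fitted effect of over 65% in size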
Procedure, shortened: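 Compounds were incubated 1 h at room temperature in the dark with the MSTI probe (4 uM) in PBS pH 7.4, 2% DMSO. Signals were normalized between Acetyl-MSTI and MSTI.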

[5] = system: Nanoluciferase (engineered Oplophorus gracilirostris luciferase); test: Primary Nanoluciferase (NLuc) qHTS assay for identification of artifact compounds. (AID 1845222);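 note: NLuc secreted into diluted conditioned medium of S16 cells; series mostly up to about 54 µM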
Procedure, shortened: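 Concentration-response data were obtained by luminescence after 5 min with Nano-Glo substrate at 1:100. The enzyme was diluted S16 NLuc-expressing cell medium, preincubated with compound for 15 min at RT. Curves were fitted with a 4-parameter Hill model.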

[6] = Primary redox qHTS assay for identification of artifact compounds. (AID 1845223)
Procedure, shortened: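 Amplex Red (25 uM) and HRP (250 mU/mL) in HBSS, with compounds for 15 min, then 250 uM DTT for 30 min, room temperature, dark. Fluorescence 525/598 nm read; normalized to DMSO and 10 uM DA3003; Hill fit.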

[7] = Quantitative High-Throughput drug screen in 47 multiple myeloma cell lines against the NCATS MIPE library collection: FR4_PLB cell viability assay (AID 1918924; note: potency is the fitted concentration of half-maximal effect; nearly all actives have a fitted effect of over 35% in size)
Procedure, shortened: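 Viability readout: CellTiter-Glo luminescence following 5 min room-temperature incubation with reagent. Prior exposure: 48 h, 37C, humidified 5% CO2, 500 cells per well.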

Q: With `CC1=C2[C@H]3OC(=O)[C@@H](C)[C@@H]3CC[C@@]2(C)C=CC1=O` as the compound, how does the outcome [1] read?
A: The outcome was “inactive”.

Q: What about the Potency [2] of the same compound?
A: The Potency was “inactive”.

Q: With `CCOC(=O)NC(C)(C)Cc1ccc(Cl)cc1` as the compound, how does the outcome [1] read?
A: Its outcome is “inactive”.

Q: And the Potency [2]?
A: Its Potency is “inactive”.

Q: And the outcome [3]?
A: Its outcome is “inactive”.

Q: And the outcome [4]?
A: The outcome was “inactive”.

Q: What about the outcome [5] of the same compound?
A: The outcome was “inactive”.

Q: What about the outcome [6] of the same compound?
A: The outcome was “inactive”.

Q: For `O=C(N[C@@H]1N=C(c2ccccc2F)c2cccc3c2N(CC3)C1=O)c1cc2ccccc2[nH]1`, which Potency [2] is on record?
A: The Potency was “inactive”.

Q: What about the outcome [4] of the same compound?
A: Its outcome is “inactive”.

Q: What about the outcome [5] of the same compound?
A: The outcome was “inactive”.

Q: What about the outcome [6] of the same compound?
A: The outcome was “inactive”.

Q: What does the source list for `CNC(C)Cc1ccccc1OC` (centres undefined)?
A: outcome [1]: inactive; Potency [2]: inactive

Q: Which outcome [1] does the source give for `O=C(NC(=O)c1c(F)cccc1F)Nc1cc(Cl)c(OC(F)(F)C(F)C(F)(F)F)cc1Cl` (centres undefined) here?
A: The outcome was “inactive”.

Q: What about the Potency [2] of the same compound?
A: The Potency was “inactive”.

Q: What does the source list for `CCCCC1C(=O)NC(=O)N(C2CCCCC2)C1=O` (centres undefined)?
A: outcome [1]: inactive; Potency [2]: inactive; outcome [3]: inactive; outcome [4]: inactive; outcome [5]: inactive; outcome [6]: inactive

Q: Which outcome [1] does the source give for `C[C@H](N)[C@H](O)c1ccc(O)c(O)c1` here?
A: Its outcome is “inactive”.

Q: And the Potency [2]?
A: Its Potency is “inactive”.

Q: With `C#C[C@]1(O)CC[C@H]2[C@@H]3CCC4=CC(=O)CCC4=C3C=C[C@@]21CC` as the compound, how does the Potency [2] read?
A: The Potency was 10 µM (active).

Q: For `C=CCOC(Cn1ccnc1)c1ccc(Cl)cc1Cl` (centres undefined), which outcome [1] is on record?
A: Its outcome is “inactive”.

Q: What about the Potency [2] of the same compound?
A: The Potency was “inactive”.

Q: Which outcome [1] does the source give for `COc1ccc(CN2CCNCC2)c(OC)c1OC` here?
A: Its outcome is “inactive”.

Q: And the Potency [2]?
A: The Potency was “inactive”.

Q: For `O=C(O)CCCCCCNC1c2ccccc2CCc2ccccc21`, which outcome [1] is on record?
A: The outcome was “inactive”.

Q: And the Potency [2]?
A: The Potency was “inactive”.

Q: And the outcome [3]?
A: Its outcome is “inactive”.

Q: And the outcome [4]?
A: Its outcome is “inactive”.

Q: And the outcome [5]?
A: The outcome was “inactive”.

Q: What about the outcome [6] of the same compound?
A: Its outcome is “inactive”.

Q: With `O=c1n(Cl)c(=O)n(Cl)c(=O)n1Cl` as the compound, how does the Potency [2] read?
A: Its Potency is “inactive”.

Q: What does the source list for `CNC(=O)Oc1cccc2ccccc12`?
A: outcome [1]: inactive; Potency [2]: inactive

Q: What does the source list for `CC#C[C@]1(O)CC[C@H]2[C@@H]3C[C@H](C)C4=CC(=O)CC[C@]4(C)[C@H]3CC[C@@]21C`?
A: outcome [1]: inactive; Potency [2]: inactive

Q: What does the source list for `COc1ccc2c(C(=O)c3ccc(Cl)cc3)c(C)n(CC(=O)O)c2c1`?
A: outcome [1]: inactive; Potency [2]: inactive; outcome [3]: inactive; outcome [4]: inactive; outcome [5]: inactive

Q: For `CC[C@H]1C[C@H]2[C@@H]3CCC4=CC(=O)CC[C@@H]4[C@H]3CC[C@]2(C)[C@H]1O`, which outcome [1] is on record?
A: The outcome was “inactive”.

Q: What about the Potency [2] of the same compound?
A: The Potency was “inactive”.

Q: What about the outcome [3] of the same compound?
A: Its outcome is “inactive”.

Q: What about the outcome [4] of the same compound?
A: The outcome was “inactive”.

Q: What about the outcome [5] of the same compound?
A: The outcome was “inactive”.

Q: What about the outcome [6] of the same compound?
A: The outcome was “inactive”.

Q: Which outcome [1] does the source give for `CCOC(=O)C1(c2ccccc2)CCN(CCc2ccc(N)cc2)CC1` here?
A: Its outcome is “inactive”.

Q: What about the Potency [2] of the same compound?
A: The Potency was “inactive”.

Q: With `C[C@@H]1C[C@@H]([C@H](O)CC2CC(=O)NC(=O)C2)C(=O)[C@@H](C)C1` as the compound, how does the outcome [1] read?
A: The outcome was “inactive”.

Q: And the Potency [2]?
A: Its Potency is “inactive”.

Q: And the Potency [7]?
A: The Potency was 0.743 µM (active).

Q: For `Clc1ccc(C(OCCN2CCCCC2)c2ccccc2)cc1` (centres undefined), which outcome [1] is on record?
A: Its outcome is “inactive”.

Q: What about the Potency [2] of the same compound?
A: The Potency was “inactive”.

Q: What does the source list for `O=C1CN2CCOC2(c2ccccc2Cl)c2cc(Cl)ccc2N1` (centres undefined)?
A: outcome [1]: inactive; Potency [2]: inactive

Q: Which outcome [1] does the source give for `Cc1nnc2n1-c1sc(CCc3ccc(CC(C)C)cc3)cc1C(c1ccccc1Cl)=NC2C` (centres undefined) here?
A: The outcome was “inactive”.

Q: And the Potency [2]?
A: Its Potency is 25.5 µM (active).

Q: And the outcome [3]?
A: The outcome was “inactive”.

Q: And the outcome [4]?
A: Its outcome is “inactive”.

Q: What about the outcome [5] of the same compound?
A: Its outcome is “inactive”.

Q: And the outcome [6]?
A: The outcome was “inactive”.

Q: With `CCCOC(=O)Cc1ccc(OCC(=O)N(CC)CC)c(OC)c1` as the compound, how does the outcome [1] read?
A: The outcome was “inactive”.

Q: What about the Potency [2] of the same compound?
A: The Potency was “inactive”.

Q: What about the outcome [3] of the same compound?
A: Its outcome is “inactive”.

Q: And the outcome [4]?
A: Its outcome is “inactive”.

Q: What about the outcome [5] of the same compound?
A: The outcome was “inactive”.

Q: And the outcome [6]?
A: The outcome was “inactive”.

Q: With `C=CCN1CC[C@]23CCCC[C@H]2[C@H]1Cc1ccc(O)cc13` as the compound, how does the outcome [1] read?
A: Its outcome is “inactive”.

Q: What about the Potency [2] of the same compound?
A: Its Potency is “inactive”.

Q: Which outcome [1] does the source give for `CCOC(=O)c1cncn1C(C)c1ccccc1` (centres undefined) here?
A: The outcome was “inactive”.

Q: What about the Potency [2] of the same compound?
A: Its Potency is “inactive”.

Q: What about the outcome [3] of the same compound?
A: The outcome was “inactive”.

Q: What about the outcome [4] of the same compound?
A: The outcome was “inactive”.

Q: What about the outcome [5] of the same compound?
A: Its outcome is “inactive”.

Q: What about the outcome [6] of the same compound?
A: Its outcome is “inactive”.

Q: For `CCCC[N+]1(C)[C@@H]2CC(OC(=O)[C@H](CO)c3ccccc3)C[C@H]1[C@@H]1O[C@@H]12` (some centres undefined), which outcome [1] is on record?
A: Its outcome is “inactive”.

Q: What about the Potency [2] of the same compound?
A: The Potency was “inactive”.

Q: And the outcome [3]?
A: Its outcome is “inactive”.

Q: And the outcome [4]?
A: The outcome was “inactive”.

Q: What about the outcome [5] of the same compound?
A: Its outcome is “inactive”.

Q: What about the outcome [6] of the same compound?
A: Its outcome is “inactive”.

Q: Which outcome [1] does the source give for `C#C[C@]1(O)C=C[C@H]2[C@@H]3CCC4=CC(=O)CC[C@@H]4[C@H]3CC[C@@]21CC` here?
A: Its outcome is “inactive”.

Q: What about the Potency [2] of the same compound?
A: Its Potency is “inactive”.

Q: Which Potency [2] does the source give for `Cc1c(Cl)c(=O)oc2cc(OP(=O)(OCCCl)OCCCl)ccc12` here?
A: Its Potency is “inactive”.

Q: With `C[C@@H]1CC[C@H]2[C@@H](C)C(=O)O[C@@H]3O[C@@]4(C)CC[C@@H]1[C@]32OO4` as the compound, how does the outcome [1] read?
A: The outcome was “inactive”.

Q: What about the Potency [2] of the same compound?
A: The Potency was “inactive”.

Q: Which outcome [1] does the source give for `C[N+]1(C)[C@@H]2CC[C@H]1CC(OC(=O)C(CO)c1ccccc1)C2` (some centres undefined) here?
A: The outcome was “inactive”.

Q: And the Potency [2]?
A: Its Potency is “inactive”.

Q: Which results are given for `CCOC(=O)c1ncn2c1CN(C)C(=O)c1c(I)cccc1-2`?
A: outcome [1]: inactive; Potency [2]: inactive; outcome [3]: inactive; outcome [4]: inactive; outcome [5]: inactive; outcome [6]: inactive
